# Measurements from article PMC7862700, “An all-to-all approach to the identification of sequence-specific readers for epigenetic DNA modifications on cytosine”.
# Assays:
# Experiment in all cases: DAPPL (digital affinity profiling via proximity ligation, sequencing); 10 mM Tris-HCl pH 7.5, 50 mM NaCl, 1 mM DTT, 4% glycerol, room temperature, 30 min; GST-TFs on glutathione beads, 16-mer random dsDNA library, 0.1% formaldehyde crosslink after washing; high values mean tight binding
# Conditions in all cases: protein: recombinant; tags: N-terminal GST; dsDNA, one strand shown
# FLI1 = target: T1, FLI1 (Homo sapiens, UniProt Q01543 1-452)
# T1 sequence: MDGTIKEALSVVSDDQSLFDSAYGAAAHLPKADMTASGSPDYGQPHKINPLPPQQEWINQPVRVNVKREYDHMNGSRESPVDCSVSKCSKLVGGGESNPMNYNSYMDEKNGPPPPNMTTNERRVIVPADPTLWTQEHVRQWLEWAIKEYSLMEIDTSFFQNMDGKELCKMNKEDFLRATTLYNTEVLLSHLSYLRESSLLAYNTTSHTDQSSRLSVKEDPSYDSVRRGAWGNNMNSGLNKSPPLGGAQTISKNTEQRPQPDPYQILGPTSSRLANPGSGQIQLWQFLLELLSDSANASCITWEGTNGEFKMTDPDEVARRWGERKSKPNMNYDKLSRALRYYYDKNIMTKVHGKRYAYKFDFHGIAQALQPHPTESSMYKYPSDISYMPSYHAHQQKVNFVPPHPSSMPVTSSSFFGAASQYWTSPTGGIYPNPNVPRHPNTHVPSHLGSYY
# Outline: (§1)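 Binding signal is given per hexamer as its read frequency for a factor divided by its frequency in the tag-only sample. GST-fused human transcription factors were expressed in yeast, captured on glutathione beads, barcoded with DNA and pooled with that sample, then incubated with 200 nmole of a 16-mer random double-stranded DNA library in Tris/NaCl/DTT/glycerol buffer for 30 min at room temperature. The pools were then washed, crosslinked, proximity-ligated, amplified by PCR and sequenced on an Illumina NextSeq500.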
# ELK1 = target: T2, ELK1 (Homo sapiens, UniProt P19419 1-428)
# T2 sequence: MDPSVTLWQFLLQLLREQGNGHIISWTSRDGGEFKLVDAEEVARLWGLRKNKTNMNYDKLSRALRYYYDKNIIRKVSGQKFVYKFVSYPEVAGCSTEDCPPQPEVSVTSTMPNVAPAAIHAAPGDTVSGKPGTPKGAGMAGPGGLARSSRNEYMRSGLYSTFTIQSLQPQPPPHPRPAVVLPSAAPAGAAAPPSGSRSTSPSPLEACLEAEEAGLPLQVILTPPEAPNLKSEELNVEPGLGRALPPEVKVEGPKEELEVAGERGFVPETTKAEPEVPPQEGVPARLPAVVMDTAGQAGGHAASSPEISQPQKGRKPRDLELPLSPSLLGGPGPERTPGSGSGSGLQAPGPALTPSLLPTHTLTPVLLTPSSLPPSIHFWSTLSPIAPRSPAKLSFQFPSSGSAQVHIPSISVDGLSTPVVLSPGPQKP
# Outline: as §1
# GABPA = target: T3, GABPA (Homo sapiens, UniProt Q06546 1-454)
# T3 sequence: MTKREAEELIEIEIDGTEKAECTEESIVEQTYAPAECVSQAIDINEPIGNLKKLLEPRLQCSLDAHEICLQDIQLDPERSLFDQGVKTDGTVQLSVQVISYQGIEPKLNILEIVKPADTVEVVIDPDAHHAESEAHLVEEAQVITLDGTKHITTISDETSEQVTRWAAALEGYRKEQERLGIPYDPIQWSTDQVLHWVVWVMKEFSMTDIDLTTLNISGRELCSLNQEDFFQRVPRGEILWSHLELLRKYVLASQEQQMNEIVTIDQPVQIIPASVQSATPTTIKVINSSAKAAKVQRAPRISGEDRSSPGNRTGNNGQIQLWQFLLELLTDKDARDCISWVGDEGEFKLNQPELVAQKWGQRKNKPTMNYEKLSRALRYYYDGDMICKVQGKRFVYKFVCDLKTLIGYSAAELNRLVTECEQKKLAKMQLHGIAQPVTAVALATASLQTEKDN
# Outline: as §1
# ERG = target: T4, ERG (Homo sapiens, UniProt P11308 1-479)
# T4 sequence: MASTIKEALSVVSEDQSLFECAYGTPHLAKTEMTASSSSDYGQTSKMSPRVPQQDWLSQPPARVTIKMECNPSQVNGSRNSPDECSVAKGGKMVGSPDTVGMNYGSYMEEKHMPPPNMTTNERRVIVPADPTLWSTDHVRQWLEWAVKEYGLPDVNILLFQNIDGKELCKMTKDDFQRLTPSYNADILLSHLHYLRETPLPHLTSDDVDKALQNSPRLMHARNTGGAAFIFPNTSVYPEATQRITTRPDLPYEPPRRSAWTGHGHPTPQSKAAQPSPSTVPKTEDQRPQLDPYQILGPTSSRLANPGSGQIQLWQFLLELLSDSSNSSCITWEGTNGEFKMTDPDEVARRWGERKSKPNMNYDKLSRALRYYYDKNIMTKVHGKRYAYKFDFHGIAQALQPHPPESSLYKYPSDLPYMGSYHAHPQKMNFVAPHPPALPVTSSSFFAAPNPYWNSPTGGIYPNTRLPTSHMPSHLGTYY
# Outline: as §1
# ELF1 = ELF1 (Homo sapiens, UniProt P32519 1-619)
# Sequence of ELF1 (P32519 whole entry): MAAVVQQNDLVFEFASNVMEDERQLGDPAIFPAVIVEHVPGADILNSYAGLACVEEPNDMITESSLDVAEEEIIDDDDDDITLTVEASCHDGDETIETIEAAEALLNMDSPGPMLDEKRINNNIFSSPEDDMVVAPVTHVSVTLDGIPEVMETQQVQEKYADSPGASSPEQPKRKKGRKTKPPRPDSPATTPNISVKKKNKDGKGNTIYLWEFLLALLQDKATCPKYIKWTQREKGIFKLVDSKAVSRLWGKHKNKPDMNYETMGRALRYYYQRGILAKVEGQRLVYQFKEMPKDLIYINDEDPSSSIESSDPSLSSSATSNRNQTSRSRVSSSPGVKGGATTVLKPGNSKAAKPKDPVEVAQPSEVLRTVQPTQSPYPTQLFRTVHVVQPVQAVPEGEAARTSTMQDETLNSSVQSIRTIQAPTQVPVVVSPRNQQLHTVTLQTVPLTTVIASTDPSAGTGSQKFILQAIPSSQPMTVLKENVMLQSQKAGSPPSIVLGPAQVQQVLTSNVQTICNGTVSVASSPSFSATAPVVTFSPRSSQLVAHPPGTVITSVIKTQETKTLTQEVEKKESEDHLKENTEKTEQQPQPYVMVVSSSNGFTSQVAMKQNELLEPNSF
# Outline: as §1
# EHF = target: T5, EHF (Homo sapiens, UniProt Q9NZC4 1-300)
# T5 sequence: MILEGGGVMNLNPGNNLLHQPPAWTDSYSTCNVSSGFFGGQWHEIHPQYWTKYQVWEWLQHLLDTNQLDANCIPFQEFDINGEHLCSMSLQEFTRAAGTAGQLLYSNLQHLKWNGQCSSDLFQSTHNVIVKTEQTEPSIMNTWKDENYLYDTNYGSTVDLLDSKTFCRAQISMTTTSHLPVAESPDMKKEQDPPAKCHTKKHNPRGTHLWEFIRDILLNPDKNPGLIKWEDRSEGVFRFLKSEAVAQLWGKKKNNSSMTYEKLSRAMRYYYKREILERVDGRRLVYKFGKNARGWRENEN
# Outline: as §1
# SPI1 = SPI1 (Homo sapiens, UniProt P17947 1-270)
# Outline: as §1
# SPIB = SPIB (Homo sapiens, UniProt Q01892 1-262)
# Sequence of SPIB (Q01892 whole entry): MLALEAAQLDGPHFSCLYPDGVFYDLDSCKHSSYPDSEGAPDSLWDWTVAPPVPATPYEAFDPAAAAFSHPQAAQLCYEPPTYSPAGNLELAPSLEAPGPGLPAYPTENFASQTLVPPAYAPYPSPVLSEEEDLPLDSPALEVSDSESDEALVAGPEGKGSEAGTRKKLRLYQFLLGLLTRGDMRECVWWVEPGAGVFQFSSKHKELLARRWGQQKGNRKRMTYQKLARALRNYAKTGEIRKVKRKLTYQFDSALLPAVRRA
# Outline: as §1
# ELK3 = target: T6, ELK3 (Homo sapiens, UniProt P41970 1-407)
# T6 sequence: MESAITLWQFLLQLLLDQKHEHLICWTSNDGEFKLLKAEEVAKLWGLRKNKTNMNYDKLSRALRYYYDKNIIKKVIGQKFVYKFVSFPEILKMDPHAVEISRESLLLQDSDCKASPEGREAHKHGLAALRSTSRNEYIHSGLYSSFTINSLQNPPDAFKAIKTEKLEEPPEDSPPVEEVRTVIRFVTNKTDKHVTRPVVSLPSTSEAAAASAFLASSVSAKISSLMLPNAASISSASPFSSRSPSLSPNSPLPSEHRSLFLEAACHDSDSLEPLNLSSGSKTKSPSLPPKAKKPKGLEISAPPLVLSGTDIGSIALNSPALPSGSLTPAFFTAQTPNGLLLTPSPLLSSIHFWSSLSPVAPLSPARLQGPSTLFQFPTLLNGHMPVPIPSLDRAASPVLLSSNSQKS
# Outline: as §1
# FEV = target: T7, FEV (Homo sapiens, UniProt Q99581 1-238)
# T7 sequence: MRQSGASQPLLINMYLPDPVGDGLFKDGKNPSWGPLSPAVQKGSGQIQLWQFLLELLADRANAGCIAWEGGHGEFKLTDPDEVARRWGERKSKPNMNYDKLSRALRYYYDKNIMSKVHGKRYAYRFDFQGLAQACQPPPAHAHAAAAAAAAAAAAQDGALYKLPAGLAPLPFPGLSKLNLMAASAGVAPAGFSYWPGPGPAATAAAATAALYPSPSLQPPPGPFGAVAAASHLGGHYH
# Outline: as §1
# ETV5 = ETV5 (Homo sapiens, UniProt P41161 1-510)
# Sequence of ETV5 (P41161 whole entry): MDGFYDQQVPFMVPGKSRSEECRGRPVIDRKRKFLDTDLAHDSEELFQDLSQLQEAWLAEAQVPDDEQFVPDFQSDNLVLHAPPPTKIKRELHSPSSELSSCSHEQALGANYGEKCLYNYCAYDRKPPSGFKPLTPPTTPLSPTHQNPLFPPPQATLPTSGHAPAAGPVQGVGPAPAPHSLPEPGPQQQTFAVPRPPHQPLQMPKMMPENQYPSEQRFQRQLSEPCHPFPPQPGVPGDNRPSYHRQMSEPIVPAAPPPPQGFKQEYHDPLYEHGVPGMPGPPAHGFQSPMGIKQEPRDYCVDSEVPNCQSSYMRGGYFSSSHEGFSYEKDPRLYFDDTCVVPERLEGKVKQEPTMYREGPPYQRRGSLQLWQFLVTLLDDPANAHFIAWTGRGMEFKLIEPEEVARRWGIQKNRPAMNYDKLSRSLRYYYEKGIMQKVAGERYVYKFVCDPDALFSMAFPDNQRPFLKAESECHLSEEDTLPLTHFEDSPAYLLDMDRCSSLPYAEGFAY
# Outline: as §1
# SPIC = target: T8, SPIC (Homo sapiens, UniProt Q8N5J4 1-248)
# T8 sequence: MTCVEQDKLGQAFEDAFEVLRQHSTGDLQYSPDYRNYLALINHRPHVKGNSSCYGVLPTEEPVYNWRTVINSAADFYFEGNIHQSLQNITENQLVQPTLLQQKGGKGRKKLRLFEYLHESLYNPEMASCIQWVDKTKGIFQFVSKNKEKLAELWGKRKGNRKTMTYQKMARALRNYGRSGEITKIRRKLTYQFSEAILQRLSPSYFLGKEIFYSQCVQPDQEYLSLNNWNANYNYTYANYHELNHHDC
# Outline: as §1
# ELF4 = ELF4 (Homo sapiens, UniProt Q99607 1-663)
# Sequence of ELF4 (Q99607 whole entry): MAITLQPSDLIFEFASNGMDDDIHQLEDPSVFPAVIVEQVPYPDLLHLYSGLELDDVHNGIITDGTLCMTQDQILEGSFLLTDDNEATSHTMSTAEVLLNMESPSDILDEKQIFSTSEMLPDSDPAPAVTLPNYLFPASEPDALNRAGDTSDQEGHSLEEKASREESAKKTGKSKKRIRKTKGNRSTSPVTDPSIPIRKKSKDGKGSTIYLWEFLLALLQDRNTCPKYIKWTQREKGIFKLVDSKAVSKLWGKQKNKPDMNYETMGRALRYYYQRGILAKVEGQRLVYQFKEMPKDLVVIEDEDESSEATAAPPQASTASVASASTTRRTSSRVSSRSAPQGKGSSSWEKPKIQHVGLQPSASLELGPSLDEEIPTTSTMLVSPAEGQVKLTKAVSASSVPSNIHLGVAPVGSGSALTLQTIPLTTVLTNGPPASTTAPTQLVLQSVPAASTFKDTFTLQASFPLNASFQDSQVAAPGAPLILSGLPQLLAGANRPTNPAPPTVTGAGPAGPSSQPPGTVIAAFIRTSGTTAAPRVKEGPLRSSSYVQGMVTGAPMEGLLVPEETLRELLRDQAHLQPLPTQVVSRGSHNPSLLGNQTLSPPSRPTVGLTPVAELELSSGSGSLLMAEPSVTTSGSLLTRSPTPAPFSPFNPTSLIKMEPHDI
# Outline: as §1
# ELK4 = target: T9, ELK4 (Homo sapiens, UniProt P28324-2 1-405)
# T9 sequence: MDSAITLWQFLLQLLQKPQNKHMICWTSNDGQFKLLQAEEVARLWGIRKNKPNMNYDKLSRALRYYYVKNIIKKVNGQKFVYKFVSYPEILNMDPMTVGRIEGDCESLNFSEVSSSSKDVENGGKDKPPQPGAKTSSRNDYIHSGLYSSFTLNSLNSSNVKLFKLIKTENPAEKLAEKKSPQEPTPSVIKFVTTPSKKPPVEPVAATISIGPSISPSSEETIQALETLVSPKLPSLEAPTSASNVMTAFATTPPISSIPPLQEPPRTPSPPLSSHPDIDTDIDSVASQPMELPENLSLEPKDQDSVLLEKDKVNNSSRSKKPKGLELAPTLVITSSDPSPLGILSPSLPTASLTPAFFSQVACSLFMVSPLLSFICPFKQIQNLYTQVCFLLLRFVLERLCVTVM
# Outline: as §1
# ETV2 = target: T10, ETV2 (Homo sapiens, UniProt O00321 1-342)
# T10 sequence: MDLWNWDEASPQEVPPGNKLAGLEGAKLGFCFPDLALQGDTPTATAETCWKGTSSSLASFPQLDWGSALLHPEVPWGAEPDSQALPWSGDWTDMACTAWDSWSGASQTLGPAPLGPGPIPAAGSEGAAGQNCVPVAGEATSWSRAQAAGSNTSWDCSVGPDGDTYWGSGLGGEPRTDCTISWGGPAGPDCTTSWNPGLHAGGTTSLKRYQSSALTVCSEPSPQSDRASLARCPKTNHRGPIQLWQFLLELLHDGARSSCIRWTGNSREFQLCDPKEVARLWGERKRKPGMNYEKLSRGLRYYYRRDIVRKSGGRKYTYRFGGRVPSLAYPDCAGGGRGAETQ
# Outline: as §1
# ELF3 = target: T11, ELF3 (Homo sapiens, UniProt P78545 1-371)
# T11 sequence: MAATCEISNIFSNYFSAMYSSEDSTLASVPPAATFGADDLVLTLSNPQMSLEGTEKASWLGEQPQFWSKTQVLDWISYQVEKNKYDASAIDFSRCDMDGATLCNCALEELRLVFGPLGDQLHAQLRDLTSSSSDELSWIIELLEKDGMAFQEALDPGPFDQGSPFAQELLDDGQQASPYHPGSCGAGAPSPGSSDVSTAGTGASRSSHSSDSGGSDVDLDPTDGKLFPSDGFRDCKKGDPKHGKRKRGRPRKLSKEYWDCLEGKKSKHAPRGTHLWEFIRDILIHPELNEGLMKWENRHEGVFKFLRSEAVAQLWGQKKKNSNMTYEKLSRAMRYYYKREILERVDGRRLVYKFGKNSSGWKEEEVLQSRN
# Outline: as §1
# ETV1 = ETV1 (Homo sapiens, UniProt P50549 1-477)
# Sequence of ETV1 (P50549 whole entry): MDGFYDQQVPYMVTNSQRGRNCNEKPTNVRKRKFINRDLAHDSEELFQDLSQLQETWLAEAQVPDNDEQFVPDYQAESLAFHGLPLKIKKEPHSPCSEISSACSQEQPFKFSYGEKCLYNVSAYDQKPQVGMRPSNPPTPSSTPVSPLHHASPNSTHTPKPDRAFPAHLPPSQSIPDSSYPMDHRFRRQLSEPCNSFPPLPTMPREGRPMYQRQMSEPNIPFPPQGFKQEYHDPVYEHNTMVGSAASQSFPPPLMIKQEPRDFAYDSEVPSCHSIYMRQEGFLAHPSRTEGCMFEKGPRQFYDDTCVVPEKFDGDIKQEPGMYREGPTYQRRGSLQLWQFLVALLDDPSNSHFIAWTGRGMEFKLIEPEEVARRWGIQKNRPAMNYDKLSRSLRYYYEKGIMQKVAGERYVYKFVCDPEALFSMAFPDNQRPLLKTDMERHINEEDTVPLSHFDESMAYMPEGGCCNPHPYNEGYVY
# Outline: as §1
sequence,measurement,setting,value
GCTACA,binding signal,FLI1,"1.16 fold enrichment (6-mer frequency, TF over GST control)"
same,binding signal,ELK1,"1.07 fold enrichment (6-mer frequency, TF over GST control)"
same,binding signal,GABPA,"1.22 fold enrichment (6-mer frequency, TF over GST control)"
same,binding signal,ERG,"1.13 fold enrichment (6-mer frequency, TF over GST control)"
same,binding signal,ELF1,"1.17 fold enrichment (6-mer frequency, TF over GST control)"
same,binding signal,EHF,"1.21 fold enrichment (6-mer frequency, TF over GST control)"
same,binding signal,SPI1,"1.2 fold enrichment (6-mer frequency, TF over GST control)"
same,binding signal,SPIB,"1.24 fold enrichment (6-mer frequency, TF over GST control)"
same,binding signal,ELK3,"1.19 fold enrichment (6-mer frequency, TF over GST control)"
same,binding signal,FEV,"1.22 fold enrichment (6-mer frequency, TF over GST control)"
same,binding signal,ETV5,"1.18 fold enrichment (6-mer frequency, TF over GST control)"
same,binding signal,SPIC,"1.33 fold enrichment (6-mer frequency, TF over GST control)"
same,binding signal,ELF4,"1.18 fold enrichment (6-mer frequency, TF over GST control)"
same,binding signal,ELK4,"1.24 fold enrichment (6-mer frequency, TF over GST control)"
same,binding signal,ETV2,"1.17 fold enrichment (6-mer frequency, TF over GST control)"
same,binding signal,ELF3,"1.27 fold enrichment (6-mer frequency, TF over GST control)"
same,binding signal,ETV1,"1.13 fold enrichment (6-mer frequency, TF over GST control)"
